Screening data from PubChem BioAssay.
VDR inhibitor = vitamin D3 receptor (human) inhibition; P11473; VDR-SRC2-3 peptide fluorescence polarization, 2 h; Potency, µM, hits mostly inhibitors; 400,000 tested, 0.93% active
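The screen uses fluorescence polarization to detect compounds that interfere with recruitment of the SRC2-3 coactivator peptide to VDR; plates are read after 2 h at room temperature.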
PI4K2A block = inhibitors of human PI4K2A; purified PI4K2A, ADP-Glo luminescence, 1 h; stronger effect = lower value; activity change, negative = inhibition, % at 76.9 µM; 420,000 tested, 0.13% active; AID 1346378; in the data active = activity change below about -50%; inconclusive = mostly about -30% to -49%
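ADP-Glo luminescence measured ADP generated by PI4K2A enzyme (4 ug/mL before mixing) with 1.2 mM PI substrate (pre-mix) and 300 microM ATP (pre-mix). Tris pH7.5 buffer with MgCl2, Triton X-100; 1 h reaction at ambient temperature.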
GLS inh = inhibitors of human glutaminase (GLS). GLS enzymatic activity, qHTS titration. Potency, µM (top dose mostly 45.5 µM), actives largely listed as inhibitors. 410,000 tested, 0.21% active. AID 624170
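Read-out is an Amplex red fluorescence increase coupled through glutamate oxidase and HRP, measured before and after 30 min room-temperature incubation. hKGA is in 45 mM KH2PO4 (pH 8.2) with 0.02% Tween-20; glutamine added as 1mM solution.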
PLK1 PBD block = inhibitors of human PLK1 polo-box domain binding. P53350. Plk1 PBD binding of FITC phosphopeptide, fluorescence polarization. Potency, µM, hits mostly inhibitors. 360,000 tested, 2.8% active; also: series mostly up to about 57 µM; nearly all actives have a fitted effect of over 65% in size
Target sequence (P53350 whole entry, looked up, the tested form may be a part): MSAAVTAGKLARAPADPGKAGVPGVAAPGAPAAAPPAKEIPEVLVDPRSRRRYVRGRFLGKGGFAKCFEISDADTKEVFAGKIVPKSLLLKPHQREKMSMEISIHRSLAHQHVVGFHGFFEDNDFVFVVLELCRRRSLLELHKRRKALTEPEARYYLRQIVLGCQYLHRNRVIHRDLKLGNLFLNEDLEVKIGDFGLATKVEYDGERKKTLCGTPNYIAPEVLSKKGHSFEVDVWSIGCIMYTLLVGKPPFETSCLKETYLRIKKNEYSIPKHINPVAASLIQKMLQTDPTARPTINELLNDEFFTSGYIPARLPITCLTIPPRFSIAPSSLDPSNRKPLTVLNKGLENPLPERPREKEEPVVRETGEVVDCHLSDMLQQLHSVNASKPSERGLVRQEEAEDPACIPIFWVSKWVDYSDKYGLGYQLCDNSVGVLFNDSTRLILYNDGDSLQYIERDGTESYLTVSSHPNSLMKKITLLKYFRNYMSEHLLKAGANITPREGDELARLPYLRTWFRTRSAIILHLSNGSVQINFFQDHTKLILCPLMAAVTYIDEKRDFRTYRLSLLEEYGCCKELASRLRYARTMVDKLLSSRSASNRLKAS
KAT2A inh = GCN5L2 (KAT2A) acetyltransferase inhibition; GCN5L2 HAT assay, ThioGlo1 CoA-SH fluorescence; AID 504327; 390,000 tested, 0.21% active; Potency, µM (series often up to 58.9 µM), most hits filed as inhibitors; Q92830
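Free CoA generated was detected with ThioGlo1 (50uM) fluorescence at Ex340nm/Em540nm, read immediately and after 20 min at room temperature. Enzyme, 20 nM in HEPES pH 7.5 buffer, saw compounds 15 min before adding 75uM H3(1-25) peptide and 70uM acetyl-CoA.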
Numbers stand for hits; ! = not active in a repeat. The list is not random: actives were taken first. Their share in the collection is about 3.1%. Unless noted, calls follow the shape of the dose curve; as a rule, active = well fitted curve in the direction sought with a large enough effect; inconclusive = small, poorly fitted or top-dose-only effect, or another doubt; inactive = no such curve, though single readings can be large; an effect the other way counts as inactive or inconclusive.

Screening CN(CC(=O)Nc1ccc(Cl)cc1)Cc1cc(=O)n2ccsc2n1 returned VDR inhibitor inactive, PI4K2A block inactive, GLS inh inactive, PLK1 PBD block 30µM and KAT2A inh inactive.
Screening O=C(c1cccc(F)c1)n1ccc2ccc(-c3ccc4ccn(Cc5ccccc5)c4c3)cc21 returned PI4K2A block inactive.
For CC(CCC(=O)Nc1nncs1)C(=O)O (centres undefined) the results were VDR inhibitor inactive, PI4K2A block inactive, GLS inh inactive, PLK1 PBD block inactive and KAT2A inh inactive.
Screening CN1/C(=C\C(=O)c2cccnc2)C(C)(C)c2ccccc21 returned VDR inhibitor inactive, PI4K2A block inactive, GLS inh inactive, PLK1 PBD block inactive and KAT2A inh inactive.
For CCOC(=O)c1cc(-c2cccnc2)nn1-c1ccccc1C the results were VDR inhibitor inconclusive, PI4K2A block inactive, GLS inh inactive, PLK1 PBD block 26.7µM and KAT2A inh inactive.
Screening N#Cc1ccc(Cn2ccc3ccc(-c4ccc5ccn(C(=O)c6ccccc6)c5c4)cc32)cc1 returned PI4K2A block inactive.
For CCCC(=O)OC12CCCN(C1)/C(=C/c1cccc(N(C)C)c1)C2 (centres undefined) the results were PI4K2A block inactive.
O=C(CSc1nc2c(c(=O)[nH]1)CCC2)Nc1cccc(O)c1 was read as VDR inhibitor inactive, PI4K2A block inactive, GLS inh inactive and KAT2A inh inactive.
Screening CCN(CC)C(=O)c1ccc(Nc2nnc(-c3ccc(O)cc3)c3ccccc23)cc1 returned VDR inhibitor inactive, PI4K2A block inactive, GLS inh 10µM, PLK1 PBD block inactive and KAT2A inh inactive.
`CCOC(=O)C(=CNc1ccc(N2CCCCC2)c(S(=O)(=O)Nc2ccccc2OC)c1)C(=O)OCC` gave VDR inhibitor inconclusive, PI4K2A block inactive, GLS inh inactive and PLK1 PBD block 11µM.
For Cn1c(CCc2nc3ccccc3[nH]2)nnc1SCC#N the results were VDR inhibitor inactive, PI4K2A block inactive, GLS inh inactive, PLK1 PBD block 19µM and KAT2A inh inactive.
CCOC(=O)C1CCN(C(=O)c2ccc(SC)cc2OC)CC1 was read as VDR inhibitor inactive, PI4K2A block inactive, GLS inh inactive, PLK1 PBD block 29.9µM and KAT2A inh inactive.
For Cc1ccccc1OCC(=O)N(Cc1ccc(N(C)C)cc1)CC1CCCO1 (centres undefined) the results were VDR inhibitor inactive, PI4K2A block inactive, GLS inh inactive and KAT2A inh inactive.
`CCOCCCNC(=O)NC(CCC(C)C)c1c(-n2cccc2)sc2c1CCN(C)C2` (centres undefined) gave VDR inhibitor inactive, PI4K2A block inactive, GLS inh inactive and KAT2A inh inactive.
For O=C1C=CC(=O)c2c(O)c(N3CCN(CCO)CC3)c(Cl)c(O)c21 the results were VDR inhibitor 8.91µM, PI4K2A block -56.6, GLS inh inconclusive and PLK1 PBD block 11.9µM.
Screening O=[N+]([O-])c1ccc(C(=S)N2CCN(Cc3ccccc3)CC2)cc1 returned VDR inhibitor inactive, PI4K2A block inactive, GLS inh inactive, PLK1 PBD block inactive and KAT2A inh inactive.
Screening O=C(COc1ccc([N+](=O)[O-])cc1)Nc1ccc2c(c1)nc1n2CCOC1 returned VDR inhibitor inconclusive, PI4K2A block inactive, GLS inh inconclusive, PLK1 PBD block 3µM and KAT2A inh inactive.
Screening CC(=O)NC1=C(Nc2ccc(N(C)C)cc2)C(=O)c2ccccc2C1=O returned VDR inhibitor 50µM, PI4K2A block inconclusive, GLS inh inactive, PLK1 PBD block inactive and KAT2A inh inactive.
Screening Cc1ccc(OCC(=O)Nc2ccc3c(c2)nc2n3CCOC2)cc1 returned VDR inhibitor inactive, PI4K2A block inactive, GLS inh inactive, PLK1 PBD block inactive and KAT2A inh inactive.
Screening Nc1scc2c(C(=O)O)nn(-c3ccccc3)c(=O)c12 returned VDR inhibitor inconclusive, PI4K2A block inactive, GLS inh inactive and KAT2A inh inactive.
Screening Cc1c[nH]c2cccc(-c3cc4ccccc4o3)c12 returned PI4K2A block inactive.
Cn1[nH]c2c(c1=O)[C@H](c1ccc(F)cc1)O[C@H](CCc1ccccc1)C2 was read as PI4K2A block inactive, GLS inh inactive and PLK1 PBD block 18.9µM.
CCN(c1ccccc1)c1nc(C#N)nc(N(CC)c2ccccc2)n1 was read as VDR inhibitor inconclusive, PI4K2A block inactive, GLS inh inactive, PLK1 PBD block 21µM and KAT2A inh inactive.
Screening CC1=Nn2c(nnc2-c2n[nH]c3c2CCC3)SC1 returned VDR inhibitor inactive, PI4K2A block inactive, GLS inh inactive, PLK1 PBD block inactive and KAT2A inh inactive.
`CCCCN(C)C(=O)CSc1nnc(-c2cccnc2)n1C1CCCCC1` gave PI4K2A block inactive.
CCCCCC[C@@H](CC)CN(C(=O)Oc1ccccc1)c1ccccc1 was read as PI4K2A block inactive.
Screening CCN(CC)C(=O)CSc1nc2sc3c(c2c(=O)n1CCCOC)CCC3 returned VDR inhibitor inconclusive, PI4K2A block inactive, GLS inh inconclusive, PLK1 PBD block 24µM and KAT2A inh inactive.
For O=[N+]([O-])c1ccc(C(=S)N2CCCC2)cc1 the results were VDR inhibitor inactive, PI4K2A block inactive, GLS inh inactive, PLK1 PBD block 21µM and KAT2A inh inactive.
For C[n+]1c(-c2ccccc2)cc2c(=Cc3ccccc3)c3ccccc3n21 the results were VDR inhibitor inconclusive, PI4K2A block inconclusive, GLS inh inactive and PLK1 PBD block 3.77µM.
COC(=O)c1c(NC(=O)Cn2nc(C(F)F)cc2C(F)F)sc(C)c1C was read as VDR inhibitor inactive, PI4K2A block inactive, GLS inh inactive, PLK1 PBD block 15µM and KAT2A inh inactive.
For O=C1NC(c2ccccc2)(c2ccccc2)C(=O)N1COP(=O)(O)O the results were PI4K2A block inactive.
Cc1cc(C)nc(SCC(=O)Oc2ccc3oc(=O)cc(C)c3c2)n1 was read as VDR inhibitor inactive, PI4K2A block inactive, GLS inh inactive, PLK1 PBD block 27µM and KAT2A inh inactive.
`Cc1ccc(CC(=O)NCc2ccc(Cl)cc2)cc1` gave VDR inhibitor inconclusive, PI4K2A block inactive, GLS inh inactive, PLK1 PBD block 15µM and KAT2A inh inactive.
Screening O=C(Nc1nnc(-c2ccccc2F)s1)C1CCCO1 (centres undefined) returned VDR inhibitor inactive, PI4K2A block inactive, GLS inh inactive, PLK1 PBD block inactive and KAT2A inh inactive.
